# Experimental data reported in PubChem BioAssay AID2685 (National Center for Advancing Translational Sciences (NCATS), 2010).
# Among all 320,000 compounds or so, about 2,100 (0.66%) were called active. Inconclusive results (about 53%) are left out. Calls follow the shape of the dose curve; as a rule, active = well fitted inhibition curve with a large enough effect in the signal ratio, with a control signal flat (not every such curve was filed as active); inconclusive = small, poorly fitted or top-dose-only effect, or effect the other way, or a change in a side signal; inactive = flat fitted curve, though single readings scatter; the % refers to the signal ratio. Many of the other results were omitted from the sample, so actives are more common in it than they were.
# Assay: qHTS Assay for Lipid Storage Modulators in Drosophila S3 Cells;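 as to cell number change: cells counted by Cell Tracker Red CMTPX staining in the red channel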; as to lipid storage change, negative = inhibition: % is scaled to controls: 0 for no effect and ±100 for the full control effect
# Settings: BODIPY lipid droplet fluorescence, 18-24 h, cells fed with added oleic acid; cell number change: measured here: cell count max response; series mostly up to 46.1 µM
# Summary of the method: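 Drosophila S3 cells got compounds at several concentrations plus oleic acid (400 uM solution). Laser-scanning cytometry with 488 nm excitation read lipid droplets at 500-530 nm and cells at 575-640 nm. Percent activity was relative to 20 uM Triacsin C.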
# Potency is read from the fitted curve at half-maximal effect.
Structure (SMILES),Potency,cell number change [%],"lipid storage change, negative = inhibition"
COC(=O)c1cn(NC(=O)c2ccncc2)c(=O)c2ccccc12,inactive,-18.7,
CC(Sc1nccn1C)C(=O)Nc1ccc(C(N)=O)cc1 (stereo not given),,24.6,-16.1% [at 0.0737 µM] (inactive)
Cc1ccc(-n2c3c(c(=O)[nH]c2=O)C(NS(=O)(=O)c2ccc(C)cc2)(C(F)(F)F)C(=O)N3)cc1 (stereo not given),inactive,-0.886,
COc1ccc(/C=C2/Sc3ccc(C(=O)N4CCc5ccccc5C4)cc3NC2=O)cc1,inactive,0.0626,
COc1ccc(Cn2nnc3c(=O)[nH]c(C4CCN(S(=O)(=O)c5ccc(C)cc5)CC4)nc32)cc1,13 µM (active),-52.1,
N=c1c(C(=O)NCCN2CCOCC2)cc2c(=O)n3ccccc3nc2n1CCc1ccccc1,inactive,15.8,
CCN(C(=O)CSc1nc2ccc(OC)cc2[nH]1)C1CCS(=O)(=O)C1 (stereo not given),inactive,,
Cc1ccc(S(=O)(=O)N2CCC(C(=O)NCCc3ccccc3)CC2)cc1,23.1 µM (active),-12.9,
COc1cccc(CNC(=O)CCl)c1,inactive,5.99,
O=C1Nc2ccc(Br)cc2C12NNc1ccccc1O2 (stereo not given),23.1 µM (active),,
C=CCn1c(=N)n(CC(=O)OCC)c2ccccc21,inactive,2.48,
Nc1oc2ccccc2c(=O)c1-c1ccc2c(c1)OCO2,inactive,5.77,
Cn1c(SCC(=O)Nc2ccc3nc(SCC(=O)NC4CC4)sc3c2)nnc1-c1ccccc1,inactive,-15,
Cc1cccc(NC(=O)CSc2nc3ccccc3o2)c1,inactive,,
Cc1cccc(-n2c(C)cc(C(=O)NC3CCCCC3)c2C)c1,20.6 µM (active),-27.1,
O=C(Nc1cccc(-c2cccc(Cl)c2)c1)C1CCN(CC2CCOC2)CC1 (stereo not given),inactive,26.5,
Cn1nnnc1SCC(=O)Nc1ccc(Cl)c(S(=O)(=O)N2CCOCC2)c1,inactive,21.3,
O=[N+]([O-])c1cc(C(F)(F)F)ccc1N1CCC(O)CC1,inactive,9.29,
CCN(CC)S(=O)(=O)c1ccc(OC)c(NC(=O)C2CC(=O)N(c3ccc4c(c3)OCCO4)C2)c1 (stereo not given),inactive,-25.9,
CCN(C(=O)COC(=O)/C=C/c1ccc(O)c(OC)c1)C1CCS(=O)(=O)C1 (stereo not given),13 µM (active),-23.9,
CCCCNCCCOc1ccc(C)cc1Br,inactive,10,
O=Cc1cccn1-c1sc2c(c1C(=O)O)CCCC2,inactive,-5.54,
CCOc1cc(/C=N/NC(=O)c2ccccn2)ccc1OC(=O)c1ccc(F)cc1,inactive,5.41,
O=C(Nc1cccc(NC(=O)c2ccc(Br)o2)n1)c1ccc(Br)o1,inactive,-4.87,

Structure (SMILES),Potency,cell number change [%],"lipid storage change, negative = inhibition"
COc1ccc(-c2ccc3ccccc3n2)cc1,inactive,-4.92,
O=C(CSc1nc2ccccc2s1)Nc1ccc(Cl)c(C(=O)O)c1,inactive,18.4,
Cc1onc(-c2ccccc2)c1C(N)=O,inactive,,
Cc1cc(-n2c(C)cc(C(=O)COc3cc(F)ccc3[N+](=O)[O-])c2C)no1,8.2 µM (active),1.91,
N#Cc1nc(COc2ccc(Br)cc2)oc1N1CCCCCC1,,7.38,17.2% [at 9.22 µM] (inactive)
O=C(Nc1ccc(Cl)cc1)Nc1nnc(Cc2ccc([N+](=O)[O-])cc2)s1,inactive,3.06,
COc1ccc(N2CCN(C(=S)Nc3ccc(C)cc3)CC2)cc1,inactive,11.6,
COc1cc(CN2CCc3ccc(NC(=O)CCc4ccccc4OC)cc3C2)ccc1O,inactive,-9.87,
COCCn1nnnc1C(c1ccc(OC)cc1)N1CCN(C(=O)c2ccco2)CC1 (stereo not given),inactive,10.8,
CN(C)CCNC(=O)c1sc2nc(-c3ccccc3)cc(C(F)(F)F)c2c1N,inactive,-18.7,
CC(C)CN(CC(C)C)S(=O)(=O)N1CCC(C(=O)NCc2ccco2)CC1,inactive,-10.2,
N=c1c(C(=O)NCCc2ccccc2)cc2c(=O)n3ccccc3nc2n1CCCN1CCOCC1,6.51 µM (active),-19,
Cc1ccc(N(CC(O)CN2CCCC2)S(=O)(=O)c2ccc(C)cc2)cc1 (stereo not given),inactive,-13,
CC(Sc1ccc2ccccc2c1)C(=O)NC(N)=O (stereo not given),inactive,22.5,
CCCCn1c(-c2ccc(OC)cc2)nc2c(=O)n(C)c(=O)[nH]c21,inactive,12.4,
O=C(O)C1CCCCC1C(=O)NCCCc1ccccc1 (stereo not given),inactive,-1.96,
Cc1nc2n(n1)C(c1ccccc1)C1=C(CC(c3ccco3)CC1=O)N2 (stereo not given),inactive,,
N#C/C(=C\c1ccc(-c2ccccc2)cc1)c1nc(-c2ccco2)cs1,inactive,1.16,
COc1ccc(-c2nnc(SCC(=O)O)n2Cc2ccccc2)cc1,inactive,16.6,
COc1ccc(NC(=O)C2=CC(c3ccc(C)cc3)=NS(=O)(=O)N2C)cc1OC,inactive,-8.07,
COc1cccc(NC(=O)C2CC(=O)n3cnnc3S2)c1 (stereo not given),inactive,-29,
CC(C)(C)c1nnc(NC(=O)c2ccc3c(c2)OCO3)s1,inactive,5.88,
COc1ccc(OC[C@@H](O)CNC(=O)c2cccc3c2C(=O)c2ccc(Cl)cc2S3(=O)=O)cc1,inactive,6.27,
CCCOc1ccc(Br)cc1CSC(=N)N,18.4 µM (active),-27.5,

Structure (SMILES),Potency,cell number change [%],"lipid storage change, negative = inhibition"
Fc1ccc(-c2ccc(/C=N/n3cnnc3)o2)cc1,10.3 µM (active),-15.7,
CCOc1cc(/C=C/C(=O)O)ccc1OCc1ccccc1,inactive,8.37,
Cc1ccc(C(=O)C2CCN(S(=O)(=O)c3ccccc3C(=O)O)CC2)cc1,inactive,25.8,
CCCCOc1ccc(C(=O)N2CCNC(=O)C2CC(=O)OC(C)C)cc1 (stereo not given),inactive,7.09,
Nc1nc(-c2ccccc2)nn1C(=O)c1ccco1,inactive,-9.73,
Cc1c(C(=O)N2CCCCC2)c(S(=O)(=O)NCCc2ccccc2)c(C)n1C,inactive,-0.59,
COc1ccc(C(=O)Nc2nc(-c3ccccc3)c(C(C)=O)s2)c(OC)c1,inactive,-8.6,
COc1ccc(S(=O)(=O)N(C)c2ccc(C(=O)N3CCCCC3)cc2)cc1,inactive,,
Cc1cc(C)c2c(N)c(C(=O)Nc3ccc(C)c(C)c3)sc2n1,inactive,-1.35,
CC1CN(S(=O)(=O)c2cccc(C(=O)Nc3ccccc3N3CCCCC3)c2)CC(C)O1 (stereo not given),23.1 µM (active),-19.1,
O=C(NCCO)c1ccccc1O,inactive,26.5,
COc1ccc(NC(=O)Nc2ccc(OC)cc2)cc1,inactive,-101,
CC(=O)Oc1ccc(N2C(=O)[C@@H]3[C@H](C2=O)[C@H]2c4ccccc4C=NN2[C@@H]3C(C)=O)cc1,inactive,17.5,
Cc1cccc(NC(=O)C2CCN(S(=O)(=O)c3cccs3)CC2)n1,inactive,,
COc1cc(OC)c(OC)cc1/C=N/n1c(C)nc2ccccc2c1=O,inactive,16.2,
CC(C)C(c1nnnn1C1CCCCC1)N1CCc2ccccc21 (stereo not given),inactive,19.2,
COc1ccc(N(C(=O)Cc2cccs2)C(C(=O)NC2CCCC2)c2ccncc2)cc1OC (stereo not given),inactive,16.1,
CCCCc1nc2ccccc2c(=O)n1NC(=O)c1c(O)c2ccccc2n(C)c1=O,inactive,-2.66,
Cc1ccc(N(CC(O)CN(C)C)S(=O)(=O)c2ccccc2)cc1 (stereo not given),5.17 µM (active),1.33,
Cc1cc(-c2nc(C)c(C(=O)NNC(=O)NC(C)C)s2)no1,inactive,5.79,
CC(NC(=O)c1ccccc1F)c1nnc(SCC(=O)N2CCN(c3ccccc3)CC2)n1C (stereo not given),0.82 µM (active),-26.5,
CCOc1ccc(C(C)=O)cc1CN1C(=O)NC2(CCCCC2C)C1=O (stereo not given),inactive,-2.29,
CCN(Cc1ccncc1)C(=O)c1cc(COc2ccc(F)cc2F)on1,inactive,-20.5,
CN(c1ccccc1)S(=O)(=O)c1cccc(NC(=O)CN2CCc3ccccc3C2)c1,inactive,,

Structure (SMILES),Potency,cell number change [%],"lipid storage change, negative = inhibition"
CC(=O)Nc1ccc(NC2=CC(=O)CC(C)(C)C2)cc1,inactive,,
O=C1C(=O)N(CCCN2CCOCC2)C(c2ccc(F)cc2)/C1=C(\O)c1ccc2c(c1)OCCO2 (stereo not given),inactive,-2.36,
COc1cccc(NC(=O)CN(C)C(=O)c2ccc(S(=O)(=O)Nc3ccccc3C)cc2)c1,inactive,-4.07,
Cc1ccccc1S(=O)(=O)NCC1CCCO1 (stereo not given),inactive,-3.81,
COc1ccc(C(=O)OC(C(=O)c2ccccc2)c2ccccc2)cc1 (stereo not given),inactive,-12.3,
CNC(=O)N(C1=NCCCCC1)c1ccc(Br)cc1,inactive,-6.67,
COc1ccc(S(=O)(=O)N2CCN(CC(=O)c3[nH]c(C)c(C(C)=O)c3C)CC2)cc1OC,inactive,3.31,
COc1cccc(NC(=O)CSc2nc3scc(C)c3c(=O)[nH]2)c1,0.58 µM (active),2.56,
O=C(O)c1ccc(COc2ccc([N+](=O)[O-])cc2)o1,inactive,,
CC1=C(C(=O)Nc2ccccc2)C(c2cccs2)NC(=O)N1 (stereo not given),inactive,-4.1,
Cn1cccc1C(=O)NC(=O)COC(=O)CC12CC3CC(CC(Br)(C3)C1)C2,7.31 µM (active),2.25,
Cc1ccc(S(=O)(=O)CCN2CCN(c3ccccc3)CC2)cc1,inactive,-10.3,
CC(=O)Nc1ccc(S(=O)(=O)Nc2c(NC3CCCCC3)c3ccccc3oc2=O)cc1,inactive,-18,
Cc1nc([N+](=O)[O-])c(C(=O)OCc2cccc(Br)c2)n1C,inactive,-13.6,
COC(=O)c1ccccc1CSc1nsc(/C=C/N(C)C)c1C#N,inactive,7.59,
CC1CN(C(=O)c2ccc(C(=O)c3ccccc3)cc2)CC(C)O1 (stereo not given),inactive,-18.7,
Cc1ccc(NC(=O)CNc2cccc(S(=O)(=O)N3CCCCC3)c2)cc1F,1.46 µM (active),,
COc1ccc(N2CCN(C(=O)Cn3c(=O)c4cccn4c4cccnc43)CC2)cc1,inactive,25.5,
CCOC(=O)CCN,inactive,3.17,
O=C1C=CC(=O)N1Cc1ccccc1,4.11 µM (active),-23.7,
C=C(C)Cn1c(-c2ccncc2)n[nH]c1=S,inactive,-24.7,
